From PubChem BioAssay
Inconclusive results are not listed. Calls of active or inactive are those of the source.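 How the source made its calls, unless noted: active means normalized viability below 100% at a tested concentration; inactive means the rest.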

Assays:
[1] = growth inhibition of DIPG glioma cells, dose response, cell-based, SU-DIPG-XVII, MIPE5.0, CellTiter-Glo, qHTS (AID 1347060; cut-off not given, nearly all actives have AC50 up to about 26 µM); settings: SU-DIPG-XVII viability, CellTiter-Glo ATP luminescence
[2] = growth inhibition of DIPG glioma cells, dose response, cell-based, SU-DIPG-XIII, MIPE5.0, CellTiter-Glo, qHTS (AID 1347064; cut-off not given, nearly all actives have AC50 up to about 23 µM;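 on AC50: cells exposed to compound for 48 hours before the viability read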); settings: SU-DIPG-XIII viability, CellTiter-Glo ATP luminescence
[3] = SU-DIPG-XXV glioma cell viability, MIPE5.0 library, qHTS (AID 1347068; cut-off not given, nearly all actives have IC50 up to about 30 µM;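 on IC50: cells exposed to compound for 48 hours before viability readout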)
[4] = JHH-DIPG-1 glioma cell viability, MIPE5.0 library, CellTiter-Glo luminescence, qHTS (AID 1347067; cut-off not given, nearly all actives have AC50 up to about 26 µM;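 further: cells exposed to compound for 48 hours before readout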); settings: JHH-DIPG-1 glioma viability, CellTiter-Glo ATP luminescence
[5] = sensitizers of A549 cells to miR-34 induction, primary screen, imaging, A549 dox-inducible miR-34, nuclei and caspase counts (AID 1347080;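 active means compounds whose cell count with miR-34 switched on is under 0.7 times the count with it off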); settings: A549 miR-34 inducible, Hoechst nuclei count, 48 h
[6] = survival rescue of mitochondrial mutant cells in low glucose, primary screen, MELAS cybrids, Rieske KO mouse fibroblasts, CellTiter-Glo (AID 1508586;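 active means mean z-score across replicates of 1.96 or higher in either the MELAS or the Rieske mutant cell line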;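 further: z relative to plate mean and SD of compound and empty wells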)
[7] = ovarian cancer cell viability with rucaparib, profiling panel, oncology-focused library, rucaparib conditional (AID 1508598); settings: patient-derived ovarian cancer cells, CellTiter-Glo viability, 144 h, stronger effect = lower value

Compound: CCS(=O)(=O)c1ccc2oc(-c3ccc4ccccc4c3)nc2c1
- outcome [1]: inactive
- outcome [2]: inactive
- outcome [3]: inactive

Compound: C[C@H]1CN(C2COC2)CCN1c1ccc(Nc2cc(-c3ccnc(N4CCn5c(cc6c5CC(C)(C)C6)C4=O)c3CO)cn(C)c2=O)nc1
- outcome [1]: inactive
- outcome [2]: inactive
- outcome [4]: inactive
- outcome [3]: inactive

Compound: CN[C@@H](C)C(=O)N[C@@H]1C(=O)N(Cc2c(C)ccc3ccccc23)c2ccc(C#N)cc2N(C(C)=O)[C@H]1C
- outcome [1]: inactive
- outcome [2]: inactive
- outcome [4]: inactive
- outcome [3]: inactive

Compound: Cn1cc(-c2ccc3c(c2)CCN3C(=O)Cc2cccc(C(F)(F)F)c2)c2c(N)ncnc21
- outcome [1]: inactive
- outcome [2]: inactive
- outcome [4]: inactive
- outcome [3]: inactive
- fold change ([5]; stronger effect = lower value, cell number ratio, induced over uninduced): 0.811 (inactive)
- fold change ([5]; measured here: relative caspase fold change +Dox/-Dox): 0.484
- cell count ([5]; measured here: total cells with miR-34 induction, stronger effect = lower value): 4720
- cell count ([5]; measured here: total cells without miR-34 induction): 5820
- z-score ([6]; MELAS cybrid survival, CellTiter-Glo 48 h, stronger effect = higher value): -0.412 (inactive)
- z-score ([6]; Rieske KO mouse fibroblast survival, CellTiter-Glo 72 h): -1.76
- viability ([7]; at 0.000305 µM, OCI-C5x cells, with rucaparib 10 µM, 100% = cells with rucaparib alone): 120% (inactive)
- viability ([7]; at 0.000305 µM, OCI-C5x cells, without rucaparib): 118% (inactive)
- viability ([7]; at 0.000305 µM, OCI-P5x cells, with rucaparib 20 µM, 100% = cells with rucaparib alone): 89.4% (active)
- viability ([7]; at 0.000305 µM, OCI-P5x cells, without rucaparib): 96.4% (active)
- viability ([7]; at 0.00122 µM, OCI-C5x cells, with rucaparib 10 µM, 100% = cells with rucaparib alone): 116% (inactive)
- viability ([7]; at 0.00122 µM, OCI-C5x cells, without rucaparib): 114% (inactive)
- viability ([7]; at 0.00122 µM, OCI-P5x cells, with rucaparib 20 µM, 100% = cells with rucaparib alone): 90.8% (active)
- viability ([7]; at 0.00122 µM, OCI-P5x cells, without rucaparib): 99.7% (active)
- viability ([7]; at 0.00488 µM, OCI-C5x cells, with rucaparib 10 µM, 100% = cells with rucaparib alone): 116% (inactive)
- viability ([7]; at 0.00488 µM, OCI-C5x cells, without rucaparib): 115% (inactive)
- viability ([7]; at 0.00488 µM, OCI-P5x cells, with rucaparib 20 µM, 100% = cells with rucaparib alone): 92.8% (active)
- viability ([7]; at 0.00488 µM, OCI-P5x cells, without rucaparib): 101% (inactive)
- viability ([7]; at 0.0195 µM, OCI-C5x cells, with rucaparib 10 µM, 100% = cells with rucaparib alone): 107% (inactive)
- viability ([7]; at 0.0195 µM, OCI-C5x cells, without rucaparib): 114% (inactive)
- viability ([7]; at 0.0195 µM, OCI-P5x cells, with rucaparib 20 µM, 100% = cells with rucaparib alone): 98% (active)
- viability ([7]; at 0.0195 µM, OCI-P5x cells, without rucaparib): 107% (inactive)
- viability ([7]; at 0.0781 µM, OCI-C5x cells, with rucaparib 10 µM, 100% = cells with rucaparib alone): 106% (inactive)
- viability ([7]; at 0.0781 µM, OCI-C5x cells, without rucaparib): 113% (inactive)
- viability ([7]; at 0.0781 µM, OCI-P5x cells, with rucaparib 20 µM, 100% = cells with rucaparib alone): 88% (active)
- viability ([7]; at 0.0781 µM, OCI-P5x cells, without rucaparib): 101% (inactive)
- viability ([7]; at 0.313 µM, OCI-C5x cells, with rucaparib 10 µM, 100% = cells with rucaparib alone): 109% (inactive)
- viability ([7]; at 0.313 µM, OCI-C5x cells, without rucaparib): 125% (inactive)
- viability ([7]; at 0.313 µM, OCI-P5x cells, with rucaparib 20 µM, 100% = cells with rucaparib alone): 79.9% (active)
- viability ([7]; at 0.313 µM, OCI-P5x cells, without rucaparib): 107% (inactive)
- viability ([7]; at 1.25 µM, OCI-C5x cells, with rucaparib 10 µM, 100% = cells with rucaparib alone): 123% (inactive)
- viability ([7]; at 1.25 µM, OCI-C5x cells, without rucaparib): 144% (inactive)
- viability ([7]; at 1.25 µM, OCI-P5x cells, with rucaparib 20 µM, 100% = cells with rucaparib alone): 74.9% (active)
- viability ([7]; at 1.25 µM, OCI-P5x cells, without rucaparib): 109% (inactive)
- viability ([7]; at 5 µM, OCI-C5x cells, with rucaparib 10 µM, 100% = cells with rucaparib alone): 7.91% (active)
- viability ([7]; at 5 µM, OCI-C5x cells, without rucaparib): 79% (active)
- viability ([7]; at 5 µM, OCI-P5x cells, with rucaparib 20 µM, 100% = cells with rucaparib alone): 53% (active)
- viability ([7]; at 5 µM, OCI-P5x cells, without rucaparib): 69.3% (active)

Compound: Nc1n[n+]([O-])c2ccccc2[n+]1[O-]
- outcome [1]: inactive
- outcome [2]: inactive
- outcome [3]: inactive

Compound: CC(C)Cc1ccc([C@@H](C)C(=O)NS(C)(=O)=O)cc1
- outcome [1]: inactive
- outcome [2]: inactive
- outcome [3]: inactive

Compound: CCn1c(=O)c(-c2ccc(-c3cncc(C)n3)cc2Cl)cc2cnc(NCCC3CCN(C)CC3)nc21
- outcome [1]: inactive
- outcome [2]: inactive
- outcome [4]: inactive
- IC50 [3]: 1860 nM (active)

Compound: C[C@H](NC(=O)C(=O)Nc1ccccc1C(C)(C)C)C(=O)N[C@@H](CC(=O)O)C(=O)COc1c(F)c(F)cc(F)c1F
- outcome [1]: inactive
- AC50 [2]: 16600 nM (active)
- AC50 [4]: 2950 nM (active)
- outcome [3]: inactive
